{
  "source": "the antibiotic and cytotoxicity screens of Wong et al. (2023)",
  "note": "Among all 39,000 compounds or so, about 1,500 (3.8%) were called active. The entries come from a sample that favours actives as a whole.",
  "data": [
    {"system": "HSkMC (human skeletal muscle cells)", "experiment": "cytotoxicity call (relative viability < 0.9)", "details": "10 µM", "values": [
      {"smiles": "COc1ccc(S(=O)(=O)N(C)C[C@H]2Oc3ccc(NC(=O)Cn4cnnn4)cc3CC(=O)N([C@@H](C)CO)C[C@@H]2C)cc1", "cytotoxicity call": "inactive"},
      {"smiles": "CS(=O)(=O)CCNCc1ccc(-c2ccc3ncnc(Nc4ccc(OCc5cccc(F)c5)c(Cl)c4)c3c2)o1", "note": "[listing 2 of 2 here]", "cytotoxicity call": "active"},
      {"smiles": "C[C@H](CO)N1C[C@H](C)[C@H](CN(C)Cc2ccc(C(=O)Nc3ccccc3N)cc2)OCc2cn(nn2)CCCC1=O", "cytotoxicity call": "inactive"},
      {"smiles": "COC(=O)C1(C)CCCC2(C)c3ccc(C(C)C)cc3C(=O)CC12", "note": "(stereo not given)", "cytotoxicity call": "inactive"},
      {"smiles": "C[C@@H]1CCCCO[C@@H](CN(C)C(=O)NC2CCCCC2)[C@@H](C)CN([C@H](C)CO)C(=O)c2cc(NC(=O)Nc3ccc(C(F)(F)F)cc3)ccc2O1", "cytotoxicity call": "active"},
      {"smiles": "CS(=O)(=O)CCNCc1ccc(-c2ccc3ncnc(Nc4ccc(OCc5cccc(F)c5)c(Cl)c4)c3c2)o1", "note": "[listing 1 of 2 here]", "cytotoxicity call": "active"},
      {"smiles": "C[C@H]1CN([C@@H](C)CO)C(=O)c2c(c3ccccc3n2C)-c2ccccc2CO[C@@H]1CN(C)S(=O)(=O)c1ccc(Cl)cc1", "cytotoxicity call": "inactive"},
      {"smiles": "Cc1ccc(S(=O)(=O)Nc2cccc3c2O[C@@H](CN(C)S(C)(=O)=O)[C@@H](C)CN([C@H](C)CO)C3=O)cc1", "cytotoxicity call": "inactive"},
      {"smiles": "CCCNC(=O)Nc1ccc2c(c1)C(=O)N(C)C[C@@H](OC)[C@H](C)CN(Cc1ccc(-c3ccccn3)cc1)[C@H](C)CO2", "cytotoxicity call": "inactive"},
      {"smiles": "O=C(C[C@H]1C[C@H]2c3cc(NC(=O)C4CCOCC4)ccc3O[C@H]2[C@H](CO)O1)NCc1ccc2c(c1)OCO2", "cytotoxicity call": "inactive"},
      {"smiles": "Cc1ccc(S(=O)(=O)N(C)C[C@H]2OCCCC[C@@H](C)Oc3ccc(NC(=O)CCC(F)(F)F)cc3C(=O)N([C@H](C)CO)C[C@H]2C)cc1", "cytotoxicity call": "inactive"},
      {"smiles": "C[C@H](CO)N1C[C@H](C)[C@@H](CN(C)C(=O)NC2CCCCC2)Oc2ccc(NC(=O)CCN3CCOCC3)cc2C1=O", "cytotoxicity call": "inactive"},
      {"smiles": "C=CCNC(=O)[C@@H]1[C@H]2C(=O)O[C@H](c3ccccc3)[C@H](c3ccccc3)N2[C@H](c2ccc(OCCO)cc2)[C@@]12C(=O)Nc1ccc(C#CC3=CCCCC3)cc12", "cytotoxicity call": "inactive"},
      {"smiles": "C[C@H](CO)N1C[C@H](C)[C@H](CN(C)C(=O)Nc2ccccc2)Oc2ncc(-c3cccc(C(F)(F)F)c3)cc2C1=O", "cytotoxicity call": "inactive"},
      {"smiles": "CC1(C)CCC(c2ccc(Cl)cc2)=C(CN2CCN(c3ccc(C(=O)NS(=O)(=O)c4ccc(N[C@@H](CCN5CCOCC5)CSc5ccccc5)c(S(=O)(=O)C(F)(F)F)c4)cc3)CC2)C1", "cytotoxicity call": "active"},
      {"smiles": "C[C@H](CO)N1C[C@H](C)[C@@H](CN(C)Cc2ccc(Cl)c(Cl)c2)Oc2ccc(NS(=O)(=O)c3cccs3)cc2CC1=O", "cytotoxicity call": "inactive"},
      {"smiles": "C[C@@H]1CN([C@H](C)CO)C(=O)c2cc(N(C)C)ccc2O[C@@H](C)CCCCO[C@H]1CN(C)C(=O)Nc1ccc(C(F)(F)F)cc1", "cytotoxicity call": "inactive"},
      {"smiles": "Nc1ccc2c(c1)nc(CO)n2CCO", "cytotoxicity call": "inactive"},
      {"smiles": "CC(C)[Si](C#Cc1ccc(Oc2ccccc2)cc1)(O[Si](C#Cc1ccc(Oc2ccccc2)cc1)(C(C)C)C(C)C)C(C)C", "cytotoxicity call": "inactive"},
      {"smiles": "C[C@H](CO)N1C[C@H](C)[C@H](CN(C)C(=O)Cc2ccccc2)OCCCC[C@H](C)Oc2ccc(NC(=O)Nc3ccc(C(F)(F)F)cc3)cc2C1=O", "cytotoxicity call": "inactive"},
      {"smiles": "COc1ccc(S(=O)(=O)Nc2cccc3c2O[C@@H](CN(C)S(=O)(=O)c2ccccc2)[C@H](C)CN([C@@H](C)CO)C3=O)cc1", "cytotoxicity call": "inactive"},
      {"smiles": "Cc1ccc(S[C@]2(C(=O)NCCCN(C)C)CC(=O)N(Cc3ccccc3C(F)(F)F)[C@@H]2c2ccc(CO)cc2I)cc1", "cytotoxicity call": "inactive"},
      {"smiles": "CCOC(=O)C1=C(C)NC(C)=C(C(=O)OC)C1c1cccc([N+](=O)[O-])c1", "note": "(stereo not given)", "cytotoxicity call": "inactive"},
      {"smiles": "C[C@@H]1CCCCO[C@H](CN(C)Cc2ccc(C(F)(F)F)cc2)[C@@H](C)CN([C@@H](C)CO)C(=O)c2cc(NC(=O)NC3CCCCC3)ccc2O1", "cytotoxicity call": "inactive"},
      {"smiles": "CC(C)(C)NCC(O)COc1ccccc1C1CCCC1.O=S(=O)(O)O", "note": "(stereo not given)", "cytotoxicity call": "inactive"},
      {"smiles": "C[C@@H]1CCCCO[C@H](CN(C)C(=O)Cc2ccccc2)[C@H](C)CN([C@@H](C)CO)C(=O)c2cc(NS(=O)(=O)c3cccs3)ccc2O1", "cytotoxicity call": "inactive"},
      {"smiles": "Cc1ccc(S(=O)(=O)Nc2ccc3c(c2)CC(=O)N([C@@H](C)CO)C[C@@H](C)[C@@H](CN(C)Cc2ccc(Oc4ccccc4)cc2)O3)cc1", "cytotoxicity call": "inactive"},
      {"smiles": "CNC[C@H]1Oc2ccc(NS(=O)(=O)c3cn(C)cn3)cc2CC(=O)N([C@@H](C)CO)C[C@@H]1C", "cytotoxicity call": "inactive"},
      {"smiles": "COc1cc(N2CCC(N(C)C)CC2)ccc1Nc1ncc(Cl)c(Nc2ccccc2P(C)(C)=O)n1", "cytotoxicity call": "active"},
      {"smiles": "C[C@@H]1CN([C@@H](C)CO)C(=O)c2cc(NC(=O)Nc3ccc4c(c3)OCO4)ccc2O[C@H]1CN(C)Cc1ccc(C(F)(F)F)cc1", "cytotoxicity call": "active"},
      {"smiles": "O=C(OC[C@H]1O[C@@H](OC(=O)c2cc(O)c(O)c(O)c2)[C@H](OC(=O)c2cc(O)c(O)c(O)c2)[C@@H](OC(=O)c2cc(O)c(O)c(O)c2)[C@@H]1OC(=O)c1cc(O)c(O)c(O)c1)c1cc(O)c(O)c(O)c1", "cytotoxicity call": "active"},
      {"smiles": "CC(C)NC(=O)N(C)C[C@H]1Oc2ccc(NC(=O)c3ccncc3)cc2CC(=O)N([C@H](C)CO)C[C@H]1C", "cytotoxicity call": "inactive"},
      {"smiles": "C[C@@H]1CN([C@@H](C)CO)C(=O)c2cc(NC(=O)CCCN(C)C)ccc2O[C@H]1CN(C)S(=O)(=O)c1ccc(Cl)cc1", "cytotoxicity call": "inactive"},
      {"smiles": "CCOC(=O)[C@H]1C/C=C/C[C@H](C(=O)OCC)C(=O)O[C@H]2[C@@H](OC)O[C@H](CO)[C@@H](OC(=O)Nc3ccc(Br)cc3)[C@@H]2OC1=O", "cytotoxicity call": "active"},
      {"smiles": "C[C@@H]1CN([C@@H](C)CO)C(=O)c2cc(NC(=O)Nc3ccccc3)ccc2O[C@@H]1CN(C)C(=O)Nc1ccc(C(F)(F)F)cc1", "cytotoxicity call": "inactive"},
      {"smiles": "Cc1noc(C)c1NC(=O)Nc1ccc2c(c1)C(=O)N([C@H](C)CO)C[C@@H](C)[C@@H](CN(C)Cc1ccc(Oc3ccccc3)cc1)O2", "cytotoxicity call": "inactive"},
      {"smiles": "Cl.N=C(NN=Cc1ccc(Cl)cc1)NN=Cc1ccc(Cl)cc1", "cytotoxicity call": "active"},
      {"smiles": "C[C@@H]1CCCCO[C@@H](CN(C)Cc2ccc(C(F)(F)F)cc2)[C@@H](C)CN([C@H](C)CO)C(=O)c2cc(NS(=O)(=O)c3ccccc3)ccc2O1", "cytotoxicity call": "inactive"},
      {"smiles": "CC(C)(C)C(=O)Nc1ccccc1F", "cytotoxicity call": "inactive"},
      {"smiles": "Cc1ccc(S(=O)(=O)Nc2ccc3c(c2)CC(=O)N([C@H](C)CO)C[C@@H](C)[C@H](CN(C)Cc2ccc(Oc4ccccc4)cc2)O3)cc1", "cytotoxicity call": "active"},
      {"smiles": "Cc1ccc(S(=O)(=O)Nc2ccc3c(c2)C(=O)N([C@@H](C)CO)C[C@@H](C)[C@@H](CN(C)C(=O)Nc2cccc4ccccc24)OCCCC[C@H](C)O3)cc1", "cytotoxicity call": "inactive"},
      {"smiles": "C[C@H](CO)N1C[C@H](C)[C@@H](CN(C)C(=O)Nc2ccc(-c3ccccc3)cc2)OCc2ccccc2-c2ccccc2C1=O", "cytotoxicity call": "inactive"},
      {"smiles": "CC(=O)O.Cc1c(-c2ccc(O)cc2)n(Cc2ccc(OCCN3CCCCCC3)cc2)c2ccc(O)cc12", "cytotoxicity call": "inactive"},
      {"smiles": "O=C1CN(S(=O)(=O)Cc2ccccc2)C[C@H]2[C@@H](c3ccc(C#Cc4ccc(F)cc4)cc3)[C@H](CO)N12", "cytotoxicity call": "inactive"},
      {"smiles": "CC(C)NC(=O)N(C)C[C@@H]1OCCCC[C@@H](C)Oc2ccc(NC(=O)Nc3ccc(C(F)(F)F)cc3)cc2C(=O)N([C@@H](C)CO)C[C@H]1C", "cytotoxicity call": "inactive"},
      {"smiles": "C[C@@H]1CN([C@@H](C)CO)C(=O)Cc2cc(NC(=O)Cn3cnnn3)ccc2O[C@H]1CN(C)C(=O)Nc1ccc(F)cc1", "cytotoxicity call": "inactive"},
      {"smiles": "C[C@H]1CN([C@@H](C)CO)C(=O)c2cccc(NC(=O)Nc3cccc4ccccc34)c2O[C@@H]1CN(C)C(=O)NC1CCCCC1", "cytotoxicity call": "inactive"},
      {"smiles": "C[C@@H]1CN([C@@H](C)CO)C(=O)Cc2cc(NC(=O)Nc3ccc(C(F)(F)F)cc3)ccc2O[C@H]1CN(C)Cc1ccc(Oc2ccccc2)cc1", "cytotoxicity call": "active"},
      {"smiles": "O=c1[nH][nH]c(=S)n1C1CC1", "cytotoxicity call": "inactive"},
      {"smiles": "C[C@@H]1CN([C@@H](C)CO)C(=O)c2cc(NS(=O)(=O)c3ccc(Cl)cc3)ccc2O[C@@H](C)CCCCO[C@H]1CN(C)Cc1ccc(C(F)(F)F)cc1", "cytotoxicity call": "active"},
      {"smiles": "CC1=C(C)C(=O)C(CCCCCCCCCC[P+](c2ccccc2)(c2ccccc2)c2ccccc2)=CC1=O", "cytotoxicity call": "active"},
      {"smiles": "C[C@@H]1CN([C@@H](C)CO)C(=O)c2cc(NC(=O)Nc3ccc(C(F)(F)F)cc3)ccc2O[C@@H](C)CCCCO[C@@H]1CN(C)S(=O)(=O)c1cccs1", "cytotoxicity call": "inactive"},
      {"smiles": "C[C@H](CO)N1C[C@H](C)[C@H](CN(C)Cc2ccc(C(=O)O)cc2)OCCCC[C@H](C)Oc2ccc(NC(=O)C3CCCCC3)cc2C1=O", "cytotoxicity call": "inactive"},
      {"smiles": "COc1ccc2c3c(n(c2c1)C)[C@H](CO)N(C[C@]13CN(Cc2cccc(c2)F)C1)C(=O)C1CCOCC1", "cytotoxicity call": "inactive"},
      {"smiles": "COc1ccc(S(=O)(=O)Nc2ccc3c(c2)C(=O)N([C@@H](C)CO)C[C@@H](C)[C@H](CN(C)C(=O)NC(C)C)O3)cc1", "cytotoxicity call": "inactive"},
      {"smiles": "COc1ccc(NC(=O)CSC2=NC(C)=C(C(=O)Nc3nc4ccccc4s3)[C@H](c3ccco3)C2C#N)cc1", "note": "(stereo not given in full)", "cytotoxicity call": "inactive"},
      {"smiles": "CC(C)N1C[C@H](C)[C@@H](CN(C)Cc2ccc(Cl)c(Cl)c2)Oc2c(C(=O)Nc3ccncc3)cccc2C1=O", "cytotoxicity call": "inactive"},
      {"smiles": "C[C@H]1CN([C@@H](C)CO)C(=O)c2c(c3ccccc3n2C)-c2ccccc2CO[C@H]1CN(C)C(=O)c1ccc(F)cc1", "cytotoxicity call": "inactive"},
      {"smiles": "C[C@H]1CN([C@@H](C)CO)C(=O)c2cccc(NC(=O)Nc3ccc4c(c3)OCO4)c2O[C@@H]1CN(C)C(=O)Nc1ccc(C(F)(F)F)cc1", "cytotoxicity call": "inactive"},
      {"smiles": "C[C@@H]1CCCCO[C@H](CN(C)Cc2ccc(C(F)(F)F)cc2)[C@@H](C)CN([C@@H](C)CO)C(=O)c2cc(NC(=O)Nc3ccc4c(c3)OCO4)ccc2O1", "cytotoxicity call": "active"},
      {"smiles": "C[C@@H]1CCCCO[C@@H](CN(C)Cc2ccc(C(F)(F)F)cc2)[C@H](C)CN([C@H](C)CO)C(=O)c2cc(NS(C)(=O)=O)ccc2O1", "cytotoxicity call": "inactive"},
      {"smiles": "O=C(N[C@@H](c1ccccc1)c1ccc2ccccc2n1)C1CCN(Cc2cccc(C(F)(F)F)c2)CC1", "cytotoxicity call": "inactive"},
      {"smiles": "C[C@H](CO)N1C[C@H](C)[C@H](CN(C)C(=O)NC2CCCCC2)Oc2ccc(NS(C)(=O)=O)cc2CC1=O", "cytotoxicity call": "inactive"},
      {"smiles": "COc1ccc([Si](C)(C)[C@H]2[C@H](CCn3cc(CCO)nn3)O[C@@]3(C(=O)N(Cc4cccc(N5C(=O)c6cccc7cccc5c67)c4)c4ccccc43)[C@@H]2C)cc1", "cytotoxicity call": "inactive"}
    ]}
  ]
}
